Experimental data from PubChem BioAssay (Tox21).
Records with an inconclusive call do not appear. Calls of active or inactive are those of the source. Unless noted, calls come from the whole dose curve; as a rule, active = well fitted curve in the direction sought with a large enough effect in the repeat runs; inconclusive = weak or mixed curves; inactive = no such curve, though single readings can be large; an effect the other way counts as inactive or inconclusive.

Legend:
[1] = qHTS RealTime-Glo MT Cell Viability Assay in HEK293 cells - 24 hour (AID 1224886); note: nearly all actives have a fitted effect of over 50% in size; note: potency is the fitted concentration of half-maximal effect; for activity change, negative = cytotoxicity: top concentration of the series differs between compounds
In short: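 Luminescence generated by NanoLuc from substrate produced by living HEK293 cells served as the viability signal. Each value reflects the reading at its stated time point during continuous 40 h compound exposure at 37 C.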

[2] = qHTS RealTime-Glo MT Cell Viability Assay in HEK293 cells - 8 hour (AID 1224887); note: nearly all actives have a fitted effect of over 50% in size; note: potency is the fitted concentration of half-maximal effect; for activity change, negative = cytotoxicity: top concentration of the series differs between compounds
In short: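 Luminescence, which tracks viable cell number through reduction of the prosubstrate to a NanoLuc substrate, was read over continuous 37 C culture. Cells (600/well) were premixed with reagent and rested 5 h before 23 nL of compound in DMSO was pinned.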

[3] = A CellTox Green Cytotoxicity Assay to monitor cytotoxicity in HEK293 cells - 16 hour (AID 1224888); note: nearly all actives have a fitted effect of over 35% in size
In short: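 Fluorescence from a DNA-binding dye excluded by viable cells was measured repeatedly in the same HEK293 wells (600 cells/well) during continuous compound exposure at 37 C. Each assay gives one read point: 0, 8, 16, 24, 32 or 40 h.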

[4] = qHTS RealTime-Glo MT Cell Viability Assay in HepG2 cells - 0 hour (AID 1224889); note: nearly all actives have a fitted effect of over 50% in size
In short: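 Tox21 10K library screened in qHTS format on HepG2 cells carrying RealTime-Glo reagents. Compounds were added after a 5 h preincubation, and the luminescent signal from continuous culture was measured repeatedly during 40 h treatment.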

[5] = A CellTox Green Cytotoxicity Assay to monitor cytotoxicity in HepG2 cells - 8 hour (AID 1224890); note: nearly all actives have a fitted effect of over 45% in size
In short: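 Real-time cytotoxicity: fluorescence of a cell-impermeant cyanine dye binding DNA of dead HepG2 cells, measured repeatedly (0–40 h) during compound exposure at 37 C. Cells seeded 600/well with reagent, dosed after 5 h.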

[6] = qHTS assay to identify small molecule antagonists of the estrogen receptor alpha (ER-alpha) signaling pathway using the BG1 cell line in the presence of 0.1 nM 17-beta-estradiol - cell viability counter screen (AID 1259241); note: nearly all actives have a fitted effect of over 40% in size
In short: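 Estradiol-stimulated (0.1 nM) VM7Luc4E2 cells exposed to compounds 22 hr; viability measured by fluorescence of cleaved CellTiter-Fluor substrate after 30 min.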

[7] = qHTS assay to identify small molecule antagonists of the androgen receptor (AR) signaling pathway using the MDA cell line in the presence of 0.5 nM R1881 - cell viability counter screen (AID 1259242); note: nearly all actives have a fitted effect of over 45% in size
In short: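 Live-cell protease activity was measured by CellTiter-Fluor fluorescence after 30 min. Before that, MDA-kb2 MMTV-luciferase cells had 16 hr at 37C without CO2, exposed to test compounds and 0.5 nM R1881 final.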

[8] = biological target: Estrogen receptor (Homo sapiens) (UniProt P03372); assay: qHTS assay to identify small molecule antagonists of the estrogen receptor alpha (ER-alpha) signaling pathway using the BG1 cell line in the presence of 0.1 nM 17-beta-estradiol (AID 1259244); note: nearly all actives have a fitted effect of over 50% in size
Chain of Estrogen receptor (Homo sapiens) (P03372 whole entry, looked up): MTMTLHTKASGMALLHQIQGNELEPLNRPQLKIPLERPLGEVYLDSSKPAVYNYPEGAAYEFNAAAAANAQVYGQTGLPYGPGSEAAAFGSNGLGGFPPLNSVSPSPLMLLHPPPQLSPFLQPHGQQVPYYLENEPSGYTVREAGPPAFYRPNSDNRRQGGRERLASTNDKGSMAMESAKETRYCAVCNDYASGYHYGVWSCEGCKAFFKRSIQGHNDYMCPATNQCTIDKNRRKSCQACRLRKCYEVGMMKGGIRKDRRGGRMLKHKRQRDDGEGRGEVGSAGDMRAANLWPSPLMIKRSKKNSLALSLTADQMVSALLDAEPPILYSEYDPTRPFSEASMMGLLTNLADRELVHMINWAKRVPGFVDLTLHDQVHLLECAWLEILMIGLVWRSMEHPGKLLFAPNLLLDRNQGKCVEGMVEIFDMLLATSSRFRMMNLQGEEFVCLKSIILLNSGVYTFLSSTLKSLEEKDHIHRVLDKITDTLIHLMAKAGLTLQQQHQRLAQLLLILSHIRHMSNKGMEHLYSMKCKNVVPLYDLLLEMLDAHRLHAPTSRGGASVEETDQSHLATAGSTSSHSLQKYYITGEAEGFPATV
In short: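 Luciferase luminescence (ONE-Glo, 30 min at room temperature) was read after 22 hr at 37C exposure to compounds plus 17beta-estradiol at 0.1 nM final. Cells were VM7Luc4E2 with endogenous ER-alpha and an ERE-driven luciferase, pre-cultured 5 days in hormone-depleted medium.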

[9] = qHTS assay to identify small molecule phospholipidosis (PLD) inducers (AID 1259344; active = well fitted curve in the direction sought with a large enough effect; an effect the other way counts as inactive or inconclusive)
In short: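 After 4 h attachment on collagen I, HepG2 cells were dosed with compound alongside LipidTOX Red, kept 24 h at 37 C, fixed, and imaged for lamellar phospholipid pits.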

[10] = biological target: Androgen receptor (Homo sapiens) (UniProt P10275); assay: qHTS assay to identify small molecule antagonists of the androgen receptor (AR) signaling pathway using the MDA cell line in the presence of 0.5 nM R1881 (AID 1259243); note: nearly all actives have a fitted effect of over 50% in size
Chain of Androgen receptor (Homo sapiens) (P10275 whole entry, looked up): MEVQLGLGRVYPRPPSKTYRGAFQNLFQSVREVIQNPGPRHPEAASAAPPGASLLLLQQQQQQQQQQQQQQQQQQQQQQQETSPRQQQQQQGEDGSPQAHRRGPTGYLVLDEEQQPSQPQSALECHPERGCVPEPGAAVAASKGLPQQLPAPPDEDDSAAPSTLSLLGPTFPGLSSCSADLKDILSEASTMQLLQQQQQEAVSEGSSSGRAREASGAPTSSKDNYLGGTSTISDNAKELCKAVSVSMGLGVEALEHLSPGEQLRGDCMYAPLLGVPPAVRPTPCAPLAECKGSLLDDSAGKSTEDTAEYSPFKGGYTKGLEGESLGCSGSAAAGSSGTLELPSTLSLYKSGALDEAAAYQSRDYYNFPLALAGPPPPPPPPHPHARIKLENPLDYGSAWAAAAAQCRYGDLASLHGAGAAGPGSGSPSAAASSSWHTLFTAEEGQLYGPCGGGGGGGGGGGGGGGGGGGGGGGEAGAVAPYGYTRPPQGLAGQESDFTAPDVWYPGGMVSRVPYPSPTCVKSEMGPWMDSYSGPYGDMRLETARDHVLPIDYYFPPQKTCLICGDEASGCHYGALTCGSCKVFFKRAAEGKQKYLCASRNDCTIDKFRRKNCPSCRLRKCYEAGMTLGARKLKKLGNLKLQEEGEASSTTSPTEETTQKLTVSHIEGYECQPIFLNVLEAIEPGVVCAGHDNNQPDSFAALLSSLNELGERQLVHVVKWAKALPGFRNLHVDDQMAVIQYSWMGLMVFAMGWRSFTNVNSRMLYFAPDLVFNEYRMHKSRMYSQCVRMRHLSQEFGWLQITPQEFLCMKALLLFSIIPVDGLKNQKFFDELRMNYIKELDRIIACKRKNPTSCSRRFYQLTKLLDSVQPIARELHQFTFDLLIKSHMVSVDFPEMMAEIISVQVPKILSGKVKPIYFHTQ
In short: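 Luminescent reporter readout (ONE-Glo, 30 min, room temperature) after 16 hr co-treatment of MDA-kb2 cells with test compounds and 0.5 nM R1881 final, at 37C without CO2. The MMTV-driven luciferase responds to both AR and GR.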
% is set by controls: 0 for no effect and ±100 for the full control effect.

CO/N=C(/C(=O)N[C@@H]1C(=O)N2C(C(=O)[O-])=C(C[n+]3ccn4ncccc43)CS[C@H]12)c1nsc(N)n1
inactive: Potency [1] | Potency [2] | Potency [3] | Potency [4] | Potency [5] | outcome [6] | outcome [7] | outcome [8] | outcome [9]

COc1ccc(CCO)cc1
inactive: Potency [1] | Potency [2] | Potency [3] | Potency [4] | Potency [5] | outcome [6] | Potency [10]

CCn1cc(C(=O)O)c(=O)c2cnc(N3CCCC3)nc21
inactive: activity change, negative = cytotoxicity [1] 7.35% [at 6.97 µM] | activity change, negative = cytotoxicity [2] 10.5% [at 6.97 µM] | activity change [3] 2.01% [at 6.97 µM, hits give high values] | activity change, negative = cytotoxicity [4] -5.5% [at 6.97 µM] | cytotoxicity increase [5] 3.53% [at 6.97 µM] | activity change, negative = cytotoxicity [6] -1.69% [at 8.39 µM] | viability change, negative = cytotoxic [7] 7.44% [at 8.39 µM] | outcome [9]

O=S(=O)(O)c1ccc2c(N=Nc3ccc(S(=O)(=O)O)c4ccccc34)c(O)c(S(=O)(=O)O)cc2c1
inactive: activity change, negative = cytotoxicity [1] 5.55% [at 6.97 µM] | activity change, negative = cytotoxicity [2] 2.74% [at 6.97 µM] | activity change [3] 8.43% [at 6.97 µM, hits give high values] | activity change, negative = cytotoxicity [4] 7.14% [at 6.97 µM] | cytotoxicity increase [5] -1.78% [at 6.97 µM] | activity change, negative = cytotoxicity [6] -26.3% [at 8.39 µM] | viability change, negative = cytotoxic [7] -14.9% [at 8.39 µM] | outcome [9]

CO[C@@]1(NC(=O)Cc2cccs2)C(=O)N2C(C(=O)O)=C(COC(N)=O)CS[C@@H]21
inactive: Potency [1] | Potency [2] | Potency [3] | Potency [4] | Potency [5] | outcome [6] | outcome [7] | outcome [8] | outcome [9]

CC1CCc2c(N3CCC(O)CC3)c(F)cc3c(=O)c(C(=O)O)cn1c23 (stereo not given)
inactive: Potency [1] | Potency [2] | Potency [3] | Potency [4] | Potency [5] | outcome [6] | outcome [7] | outcome [8] | outcome [9]

CC(C)NC(=O)c1ccc(C=O)cc1
inactive: Potency [1] | Potency [2] | Potency [3] | Potency [4] | Potency [5] | outcome [6] | Potency [10] | outcome [8]

COc1ccc2c(c1)c1c3n2CCN(C)C3=NCC1
inactive: Potency [1] | Potency [2] | Potency [3] | Potency [4] | Potency [5] | outcome [6] | outcome [7] | outcome [8] | outcome [9]

CCOCCOCC
inactive: Potency [1] | Potency [2] | Potency [3] | Potency [4] | Potency [5] | outcome [6] | outcome [8]

CC(N)CCCC(C)(C)O (stereo not given)
inactive: Potency [1] | Potency [2] | Potency [3] | Potency [4] | Potency [5] | outcome [6] | outcome [7] | outcome [9]

CCCCOCCOC(=O)COc1ccc(Cl)cc1Cl
inactive: Potency [1] | Potency [2] | Potency [3] | Potency [4] | Potency [5] | outcome [6] | outcome [8]

CC1=C(O)C(=O)C(C)O1 (stereo not given)
inactive: Potency [1] | Potency [2] | Potency [3] | Potency [4] | Potency [5] | outcome [6] | outcome [8]

NCc1ccc(S(N)(=O)=O)cc1
inactive: Potency [1] | Potency [2] | Potency [3] | Potency [4] | Potency [5] | outcome [6] | outcome [7] | outcome [9]

C=CCOC(=O)CCCCCC
inactive: Potency [1] | Potency [2] | Potency [3] | Potency [4] | Potency [5] | outcome [6] | Potency [10]

O=C(Cn1ccnc1[N+](=O)[O-])NCc1ccccc1
inactive: Potency [1] | Potency [2] | Potency [3] | Potency [4] | Potency [5] | outcome [6] | outcome [7] | outcome [8] | outcome [9]

COc1cc2c(cc1OC)CN(C(=O)[C@H](C)N[C@@H](CCc1ccccc1)C(=O)O)[C@H](C(=O)O)C2
inactive: Potency [1] | Potency [2] | Potency [3] | Potency [4] | Potency [5] | outcome [6] | outcome [8]

CC(C)NCC(O)c1ccc2ccccc2c1 (stereo not given)
inactive: Potency [1] | Potency [2] | Potency [3] | Potency [4] | Potency [5] | outcome [6] | outcome [7] | outcome [9]

O=C=NCC1CCCC(CN=C=O)C1 (stereo not given)
inactive: Potency [1] | Potency [2] | Potency [3] | Potency [4] | Potency [5] | outcome [6] | outcome [8]

CC1=C(C(=O)O)N2C(=O)[C@@H](NC(=O)[C@H](N)c3ccccc3)[C@H]2SC1
inactive: Potency [1] | Potency [2] | Potency [3] | Potency [4] | Potency [5] | outcome [6] | outcome [7] | outcome [8] | outcome [9]

O=C(O)CNC(=O)CNC(=O)CNC(=O)CSC(=O)c1ccccc1
inactive: Potency [1] | Potency [2] | Potency [3] | Potency [4] | Potency [5] | outcome [6] | outcome [7] | outcome [8] | PLD induction [9] 1.13% [at 7.66 µM]

O=C(O)[C@H](O)c1ccccc1
inactive: Potency [1] | Potency [2] | Potency [3] | Potency [4] | Potency [5] | outcome [6] | outcome [7] | outcome [8] | outcome [9]

N[C@@H](Cc1ccc(O)cc1)C(=O)O
inactive: activity change, negative = cytotoxicity [1] -0.381% [at 6.97 µM] | activity change, negative = cytotoxicity [2] 10.4% [at 6.97 µM] | activity change [3] 0.851% [at 6.97 µM, hits give high values] | activity change, negative = cytotoxicity [4] -4.17% [at 6.97 µM] | cytotoxicity increase [5] -2.53% [at 6.97 µM] | activity change, negative = cytotoxicity [6] -0.913% [at 8.39 µM] | viability change, negative = cytotoxic [7] 0.626% [at 8.39 µM] | outcome [9]

CC(C)c1ccc(C=O)cc1
inactive: Potency [1] | Potency [2] | Potency [3] | Potency [4] | Potency [5] | outcome [6] | outcome [8]

OCC(O)CN1CCN(c2ccccc2)CC1 (stereo not given)
inactive: Potency [1] | Potency [2] | Potency [3] | Potency [4] | Potency [5] | outcome [6] | outcome [7] | outcome [9]

Cn1c(=O)c2[nH]c(Br)nc2n(C)c1=O
inactive: Potency [1] | Potency [2] | Potency [3] | Potency [4] | Potency [5] | outcome [6] | outcome [7] | outcome [9]

CC1(C)Oc2ccc(C#N)cc2[C@@H](N2CCCC2=O)[C@@H]1O
inactive: Potency [1] | Potency [2] | Potency [3] | Potency [4] | Potency [5] | outcome [6] | outcome [7] | outcome [8] | outcome [9]

COc1c2occc2c(OC)c2c(=O)cc(C)oc12
active: Potency [1] 8.49 µM | Potency [2] 9.52 µM
inactive: Potency [3] | Potency [4] | Potency [5] | outcome [6] | outcome [7] | outcome [9]

CCO
inactive: Potency [1] | Potency [2] | Potency [3] | Potency [4] | Potency [5] | outcome [6] | Potency [10] | outcome [8]

CCOC(CN1CCN(CC(C)C(=O)c2ccccc2)CC1)c1ccccc1 (stereo not given)
inactive: activity change [3] -4.55% [at 15.8 µM, hits give high values] | activity change, negative = cytotoxicity [4] 0.232% [at 15.8 µM] | cytotoxicity increase [5] -9.59% [at 15.8 µM] | activity change, negative = cytotoxicity [6] -7.75% [at 19 µM] | viability change, negative = cytotoxic [7] -2.37% [at 19 µM]
